Measured values from ChEMBL document CHEMBL3988442, “University of Dundee, Small-Polar-MMV Screening Library” (2021).

Tests used:
[1] = target: T1, Aspartate--tRNA(Asp/Asn) ligase (Mycobacterium tuberculosis (strain ATCC 25618 / H37Rv)) (UniProt P9WFW3); experiment: Assay for Asp RNA synthetase-1 from Mycobacterium tuberculosis; assay type: functional; set-up: scale not given: direction of the effect not stated beside the values; conditions: 30 µM; note: in the data most compounds retested in dose-response had high values
T1 sequence (whole entry): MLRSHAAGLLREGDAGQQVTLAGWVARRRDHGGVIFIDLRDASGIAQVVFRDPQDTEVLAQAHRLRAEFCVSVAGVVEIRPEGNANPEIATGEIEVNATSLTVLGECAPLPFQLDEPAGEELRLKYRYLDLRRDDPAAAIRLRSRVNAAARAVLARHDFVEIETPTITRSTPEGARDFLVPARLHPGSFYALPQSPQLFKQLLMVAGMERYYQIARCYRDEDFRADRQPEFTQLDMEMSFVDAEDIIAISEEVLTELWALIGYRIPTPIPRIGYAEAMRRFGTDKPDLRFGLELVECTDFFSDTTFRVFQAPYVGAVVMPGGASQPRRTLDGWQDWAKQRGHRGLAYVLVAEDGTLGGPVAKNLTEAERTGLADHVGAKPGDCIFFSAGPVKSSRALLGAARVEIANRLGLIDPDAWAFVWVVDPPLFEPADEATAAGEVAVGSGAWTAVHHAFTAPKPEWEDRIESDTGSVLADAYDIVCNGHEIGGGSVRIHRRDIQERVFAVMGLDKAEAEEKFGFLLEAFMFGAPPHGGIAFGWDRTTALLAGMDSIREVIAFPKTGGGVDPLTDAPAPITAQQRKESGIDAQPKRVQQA

[2] = target: Shiga toxin 2 (Escherichia coli O157:H7) (UniProt P09385+P09386); experiment: E. coli 0.157:H7 Shiga Toxin SOP - stx2 screening assay; assay type: functional; set-up: scale not given: direction of the effect not stated beside the values; conditions: 30 µM

SMILES	Percent Effect [1] [%]	Percent Effect [2] [%]
COCCc1noc(CN2CCN(CC(O)c3ccccc3)CC2)n1 (configuration not stated)	-1.47	4.32
CCN1CCN(C(=O)NCCOc2ccc3c(c2)OCO3)CC1	-4.65	-50
Cc1nc(CN(C)C2CCCN(c3cccnn3)C2)no1 (configuration not stated)	-6.37	-10.7
CCOC(=O)C1CCN(Cc2csc(C(C)(C)C)n2)CC1	-9.34	-1.05
CCc1nc(CN2CCCN(C(=O)CCc3ccco3)CC2)cs1	-4.26	-71.2
O=S(=O)(C1CC1)N1C[C@H]2CCC[C@@]2(COc2ccccn2)C1	4.47	-32.7
Cn1cnc2c1CCN(Cc1nc(-c3ccsc3)no1)C2	-8.92	-33
CCN1CCN(C(=O)c2nc(C)n(-c3ccccc3Cl)n2)CC1	-3.15	0.607
COc1ccc(C(=O)N2Cc3c(Cn4ccnc4)nn(C)c3C2)cc1	-10.7	-6.82
CC(C)CCN1Cc2c(C(=O)O)ncn2-c2ccccc2S1(=O)=O	-0.474	-10.7
CCS(=O)(=O)c1ncc(CN(C)Cc2ccccn2)n1CCOC	0.893	6.2
O=c1cc(Cn2ccnc2)nc2n1CCCN(Cc1ccsc1)C2	-0.029	-13.8
COCCC(=O)N1CCC(c2noc3nc(C)cc(C(F)(F)F)c23)CC1	1.68	8.3
Cc1nn(C)c(C)c1C1CCCN1C(=O)CCc1cscn1 (configuration not stated)	-2.02	20.4
O=C1CCC2(CCCN(C(=O)c3cscn3)C2)CN1CCc1c[nH]cn1 (configuration not stated)	3.83	-12.3
CC(Nc1cccc(CN2CCOC2=O)c1)C(=O)Nc1ccccc1F (configuration not stated)	1.17	-24.4
OCC1CCCN1c1cc(N2CCC(OC3CCCC3)CC2)ncn1 (configuration not stated)	-1.79	7.55
Nc1cc(CCCNC(=O)NC2CC2)nn1-c1ccccc1	-4.03	-2.96
CCOc1cc(C(=O)N2CCCC(c3noc(C)n3)C2)ccn1 (configuration not stated)	0.253	28.1
CC(C)c1nc(C2CCCN(Cc3nnc(C4CC4)o3)C2)no1 (configuration not stated)	-2.16	-7.91
CN(C)c1cc(C(=O)NCCc2n[nH]c(=O)[nH]2)ccn1	0.719	-0.859
CN1CCCC1c1cccc(Cc2ccccc2F)n1 (configuration not stated)	-0.581	1.7
CCc1nccn1C1CCCN(C(=O)c2ccc3c(c2)OCO3)C1 (configuration not stated)	-0.182	11.8
O=C(C[C@@H]1COC[C@H]2CN(Cc3ccc(F)cc3)C[C@@H]12)N1CCCCO1	3.14	-37.2
Cc1cc(CN2CCN(C(=O)NC(C)c3cccnc3)CC2)on1 (configuration not stated)	-1.43	24.6
Fc1cccc(-c2nc(CN3CCOC(Cn4cncn4)C3)co2)c1 (configuration not stated)	-4	1.8

SMILES	Percent Effect [1] [%]	Percent Effect [2] [%]
Cc1cnn(CC2CN(Cc3nc(N)c4ccccc4n3)CCO2)c1 (configuration not stated)	3.58	20.2
CCc1nc(C2CCCN2C(=O)c2ccc3c(c2)nc(C)n3C)no1 (configuration not stated)	-0.367	2.43
CC(C)c1nc2n(n1)CC(NCc1ccncc1)CC2 (configuration not stated)	-2.1	-1.1
Cc1cnn(C2CCCN(C(=O)Cc3cn4ccccc4n3)C2)c1 (configuration not stated)	-6.71	-40.6
CC(NC(=O)NCCCc1n[nH]c(N)c1C#N)c1cccs1 (configuration not stated)	-7.85	-34.7
Cc1nc(C)n(CC2CCCN2Cc2nc(N)c3ccccc3n2)n1 (configuration not stated)	-1.84	-29.4
Cn1cnnc1C1CCCN(C(=O)Cc2ccc3c(c2)OCCO3)C1 (configuration not stated)	-2.39	11.9
CCN1CCN(Cc2ccnc(-c3cccnc3)n2)CC1	-0.64	-13.1
CSc1ccccc1C(C(=O)O)N1CCN(Cc2ccccn2)CC1 (configuration not stated)	-1.38	17.4
Cc1ncsc1C(=O)NC1CCN(Cc2ccc(C#N)cc2)CC1	1.55	-28.6
COc1ccc2c(c1)CC(NC(=O)NCc1cccs1)CO2 (configuration not stated)	-4.82	-8.88
O=C(Cn1ccc2c(Cl)cccc21)N[C@@H](C(=O)O)c1ccccc1	-6.24	-13.8
N#Cc1ccc(S(=O)(=O)NC(=O)C2CC2)c(C(F)(F)F)c1	4.77	9.71
CC(=O)N1[C@H](CN(C)C)C[C@@H]2CN(C(=O)c3cccc(F)c3)CC[C@@H]21	-0.523	-3.85
CCNC(=O)c1ccc2c(c1)nc1n2CCN(Cc2ccco2)C1	3.83	-56
Cc1cc(C2CCCN(C(=O)c3ccc(C)[nH]c3=O)C2)n[nH]1 (configuration not stated)	-1	3.9
O=C1CCC2(CCN(Cc3nccs3)CC2)N1Cc1ccccc1	-2.78	13.1
CCCC1(CO)CCCN(c2ncccc2F)C1 (configuration not stated)	0.836	-7.35
CC(C)n1ccnc1C1CCN(Cc2ccc(Cl)s2)CC1	4.1	-48.4
Cc1cc(C)cc(C2(C(=O)NC(C)Cn3ccnc3)CC2)c1 (configuration not stated)	-2.37	-14.1
CCc1nccn1C1CCCN(C(=O)c2csc(NC(C)=O)n2)C1 (configuration not stated)	-1.64	-11.1
Cc1cc(=O)[nH]c(SCC(=O)N(C)CC2Cc3ccccc3CN2C)n1 (configuration not stated)	1.96	5.78
COc1c(CNCc2ccc(CN(C)C)cc2)c(C)nn1C	2.29	-30.1
CNC(=O)CSc1nc2c(cnn2Cc2ccc(F)cc2)c(=O)[nH]1	-1.18	-8.43
CN(C)CC1CN(Cc2cccc(C(=O)N(C)C)c2)CCO1 (configuration not stated)	-3.06	-24.2
CN(C)C(=O)CC1CC2(CCN(CC3CC3)CC2)c2cc(F)ccc21 (configuration not stated)	2.15	-3.11

SMILES	Percent Effect [1] [%]	Percent Effect [2] [%]
Cc1csc(CNC(=O)N(C)Cc2cnn(C)c2)n1	1.54	-1.35
CC(C)C(=O)N1CCCC(c2cc(C(F)F)n3ncnc3n2)C1 (configuration not stated)	1.92	-11.7
CN1CC(=O)N(c2ccccc2)CC12CCN(CC1CC1)C2 (configuration not stated)	3.68	-5.63
Cc1ccc(N2CCCN(C(=O)C(C(C)C)n3cncn3)CC2)nn1 (configuration not stated)	-4.34	-13.6
Cc1ccc(C(O)CNCCn2cccn2)cc1C (configuration not stated)	-5.54	2.86
CC(=O)N1CCCC1c1nccc(C)n1 (configuration not stated)	0.191	0.898
CC(C)C(=O)NCC(=O)N(C)C1CCCN(C2Cc3ccccc3C2)C1 (configuration not stated)	1.1	0.34
O=C(Cn1cccn1)NCC1(c2ccccc2)CC1	-2.68	16.1
COCCc1noc(CNC2CCc3nc(C(C)C)nn3C2)n1 (configuration not stated)	3.49	9.38
CNC(=O)c1cccc(NC(=O)Cn2nc(-c3cccs3)oc2=O)c1	-8.92	-55.6
CN(Cc1nnc(C2CC2)n1C)C1CCN(Cc2ccccc2F)C1 (configuration not stated)	-3.49	-40.3
CC(C)CN1CCN(C)C2(CCN(Cc3ccsc3)CC2)C1=O	1.25	-3.28
Cc1nc(CN2CCn3cc(CNC(=O)C4CCC4)nc3C2)cs1	11	-50.1
CCc1cnc2c(c1NCc1cccc(OC)c1)c(=O)n(C)c(=O)n2C	-0.0729	-21.5
CC(C)c1nc2n(n1)CC(NCc1nnc(-c3ccco3)o1)CC2 (configuration not stated)	-3.46	11.7
COc1ccccc1Oc1ncccc1CNC(=O)[C@@H](C)NC(C)=O	0.362	-19.5
c1ccc(N2CCOC3(CCCN(c4nncs4)C3)C2)nc1 (configuration not stated)	6.43	1.67
CC(C)c1nc(CN(C)C2CCN(CCNS(C)(=O)=O)C2)no1 (configuration not stated)	0.0463	-26.6
Cc1noc([C@H]2C[C@@H]3CCN(C(=O)N(C)C)C[C@H]3O2)n1	3.32	-1.56
CCc1n[nH]c(C2CN(C(=O)c3csnn3)CCO2)n1 (configuration not stated)	1.53	10.6
O=C(Cn1nc(-c2cccs2)ccc1=O)N1CCCCCC1	1.6	-0.139
COCCN1C[C@@H]2CN(c3ncccn3)C[C@@H]2C1=O	0.324	-15.3
Cc1ccc(NC2CCN(C(=O)c3cccn3C)CC2)nn1	-9.26	-60.3
CC(=O)N(Cc1ncc(C)o1)C1CCN(Cc2noc(C)n2)C1 (configuration not stated)	5.42	4.63
COCC(=O)N1CCN(C(=O)c2scnc2C)CC1	-5.75	-11
COc1ccccc1OCCN1CCCC(c2cc(C(N)=O)[nH]n2)C1 (configuration not stated)	0.0735	5.34

SMILES	Percent Effect [1] [%]	Percent Effect [2] [%]
CC(=O)NCCC(=O)NCc1cccnc1-n1cnc2ccccc21	-1.62	-2.41
Cc1nc(CN2CCOC(Cn3cncn3)C2)nc2ccccc12 (configuration not stated)	-2.91	16.4
O=C(CN1CCCC(O)C1)NC(=O)NCc1cccs1 (configuration not stated)	-0.0898	-13.2
CN(Cc1nc(N)c2ccccc2n1)C1CCCN(c2cccnn2)C1 (configuration not stated)	-4.22	-28.7
Cc1cc(NC(=O)CN2CCCC2c2noc(C(C)C)n2)n(C)n1 (configuration not stated)	-2.48	5.27
CC(NC(=O)c1cccs1)C(=O)NCc1cccnc1N1CCCCC1 (configuration not stated)	-3.06	11
Cc1nc(COc2ccc(CNCC3CN(C)CCO3)cc2)cs1 (configuration not stated)	5.51	-13.8
Cn1ccnc1C(NCc1csc(Br)c1)c1ccccc1 (configuration not stated)	-0.175	-3.96
CC(C)(C)c1ccn(C2(C(=O)O)CCN(c3nccc(N)n3)CC2)n1	3.12	-19.9
CCc1ccccc1-n1cc(O)c(C(=O)N2CCCCC2)n1	1.02	31
NCc1cnn(-c2ccccc2C(=O)NCc2ccncc2)c1	-3.11	13.2
COCCNC(=O)[C@H]1CN(c2nnc(C)s2)C[C@H]2OCC[C@@H]12	-1.22	-23.9
COc1ccc(-c2csc(N)c2C#N)cc1OC	3.46	-24.5
CN(C)CC1CN(Cc2nnc(-c3ccccc3Cl)o2)CCO1 (configuration not stated)	-1.66	-41.7
O=C(CCc1ccccc1)NCC1CCN(Cc2ccsc2)CC1	-3.19	-9.05
Cc1cccc(CN2C[C@@H]3CN(C(=O)[C@H]4CCCO4)C[C@@H]3C2=O)c1	-6.69	-9.8
Cc1ccc(N2CCCN(C(=O)c3c(C)oc(C)c3C)CC2)nn1	1.16	-1.2
Cc1noc2ncc(C(=O)NCC3CCN(C(C)C)C3)cc12 (configuration not stated)	1.08	17.2
CN(c1ccncn1)C1CC2(CCN(C(=O)CCc3cccs3)C2)C1 (configuration not stated)	-1.32	-23.3
CN(Cc1ccco1)[C@@H]1CN(C(=O)c2ccnnc2)C[C@@H]2CCCO[C@@H]21	-5.22	-5.91
Cc1cc(CC(=O)N2CCCC2c2nc(C(C)C)no2)on1 (configuration not stated)	-3.79	8.6
O=C(NC1CCN(c2snc3ccccc23)CC1)C1CCC1	4.7	-22.1
CCCNC(=O)CNc1ccc(C(=O)N2CCCCC2C)cc1C (configuration not stated)	3.79	10.6
